The source of these data is paper PMC5540273 (PLoS ONE, 2017).
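Note: KINOMEscan kinase panel screen.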

The test deals with PRKX. The settings on record: concentration: 1 μM, replicates: in singlicate; n = 1.
For `COc1cccc(C2=C(Nc3cc(Cl)c(O)c(Cl)c3)C(=O)NC2=O)c1` [SB-390767], the “%Inh” value is recorded as 12%. With `CN1c2ccc(-c3ccc(C(N)=O)cc3)cc2-c2[nH]ncc2S1(=O)=O` the figure was 0%; with `O=C(Nc1n[nH]c2nc(-c3ccco3)c(Br)cc12)C1CCN(Cc2ccccc2)C1.O=C(O)[C@H](O)[C@@H](O)C(=O)O` (stereo not drawn) [SB-742034], 0%. With `Cc1ccccc1-c1cc(-c2c[nH]nc2-c2ccccn2)ccn1` [GW680061] the figure was 5%; with `O=C(Nc1n[nH]c2cc(-c3ccsc3)ccc12)C1CC1` [SB-732932], 1%. With `Fc1ccc(-c2nc[nH]c2-c2ccncc2)cc1` [SB-217360] the figure was 0%; with `CNCc1ccc2nc(NC(=O)c3ccc(C(C)(C)C)cc3)cn2c1`, 9%. In the case of `Cc1ccc(NC(=O)Nc2ccc(Cl)cc2)cc1-c1ccc(C(=O)Nc2ccncc2)cc1` [GSK1398472], the “%Inh” value worked out at 24%. Turning to `CCCCc1nn2ncccc2c1-c1ccnc(NC2CC2)n1` [GW684374], the “%Inh” value was found to be 4%.

Consider `COc1ccc(-c2coc3ccc(-c4nnc(C)o4)cc23)cc1`, for which the “%Inh” value is 0%. The result for `CS(=O)(=O)CCNCc1nc(-c2ccc3ncnc(Nc4ccc(OCc5ccccc5)c(Cl)c4)c3c2)cs1.Cl` [GW582764] reads 0%. With `CC[C@@H]1CO[C@H](C(=O)Nc2ccccc2)CN1c1cc(-c2ccc3c(N)n[nH]c3c2)nc(NC)n1` [GSK2376236] the figure was 95%; with `COc1ccc(Nc2nccc(NCCNC(=O)Nc3cc(C)ccc3C)n2)cc1` [GSK1379899], 5%.

Turning to `CC(=O)c1c(C)c2cnc(Nc3ccn(C)n3)nc2n(C2CCCC2)c1=O`, the “%Inh” value amounted to 0%. The result for `COc1ccc(Nc2nccc(N3CCC(NC(=O)C(C)c4ccc(Cl)cc4)CC3)n2)cc1` (stereo not drawn) [GSK1379812] reads 8%; that for `CC(C)c1cc(-c2ccc3c(N)n[nH]c3c2)nc(N)n1` [GSK2250882], 25%; that for `COC(=O)c1cccc(NC(=O)NC2CCN(c3ccnc(Nc4ccc(F)cc4)n3)C2)c1` (stereo not drawn) [GSK1379725], 0%. With `Fc1ccc(-c2nc3n(c2-c2ccncc2)CCS3)cc1` [GI98581] the figure was 15%; with `COc1nccc(-c2c(-c3ccc(F)cc3)ncn2CCCN2CCOCC2)n1` [SB-282852], 0%; with `CNc1nc(-c2ccc3c(N)n[nH]c3c2)cc(N2C[C@@H](C(=O)Nc3ccccc3)CC[C@H]2C)n1` [GSK2298859], 97%. With `O=C1NC(=O)C(c2ccc(Cl)cc2)=C1Nc1ccc(O)cc1` [SB-340867] the figure was 0%; with `Cl.Cl.Cl.N#Cc1ccc(CCNc2nccc(-c3cccc(CN4CCNCC4)c3)n2)cc1` [GSK2137462], 4%. For the molecule `Cc1nccc(-c2c(-c3ccc(F)cc3)ncn2CCCN2CCOCC2)n1.Cl` [SB-282975], the “%Inh” value amounted to 0%.

For the molecule `Cc1ccc(NC(=O)Nc2ccccc2)cc1-c1ccc(C(=O)Nc2ccncc2)cc1` [GSK1398471], the “%Inh” value came to 14%. Take `Cn1cnc2c(N)ncnc21` [SKF-97623]: the “%Inh” value was 0%. The result for `Cn1cncc1-c1cc2c(Nc3ccc(OCc4ccccc4)cc3)ncnc2cn1` [GW281179] reads 15%; that for `Nc1cccc(-c2ccc3c(N)n[nH]c3c2)n1` [GSK2192730], 23%. With `Cc1c(Cn2c(C)c(C)n3c(=O)cc(N4CCOCC4)nc23)cccc1C(F)(F)F` [GSK2328680] the figure was 0%. For the molecule `Cc1ccc(-c2nc(Nc3ccncc3)c3ccccc3n2)s1` [GSK189015], the “%Inh” value is 19%. `CCn1c(-c2c(N)noc2C)nc2cnccc21` [SB-737856]: the “%Inh” value stood at 16%. As to `CS(=O)(=O)CCNCc1nc(-c2ccc3ncnc(Nc4ccc5c(cnn5Cc5ccccc5)c4)c3c2)cs1.Cl.Cl` [GW569716], the “%Inh” value came out at 0%. With `COc1ccc(Nc2nccc(-c3ccc(NC(=O)c4cc5cc(F)ccc5[nH]4)cc3)n2)cc1` [GSK1229496] the figure was 5%; with `COc1cc2ncnc(Nc3cccc(Br)c3)c2cc1OC.Cl` [GI230329], 6%; with `COc1ccc(CSc2nnc(-c3ccc4nccn4c3)o2)cc1C(F)(F)F`, 34%.

For `CC(=O)c1cccc(NC(=O)NC2CCN(c3ccnc(Nc4ccc(F)cc4)n3)C2)c1` (stereo not drawn) [GSK1379710], the “%Inh” value is 32%. Consider `CCc1ccc(-c2ccc3c(c2)-c2n[nH]cc2S(=O)(=O)N3C)cc1`, for which the “%Inh” value was found to be 0%.
